TRPV1 potentiator = enhances activation of the human vanilloid receptor TRPV1; Q8NER1; TRPV1-expressing cells, Fluo-8 calcium influx, capsaicin EC20 potentiation; potentiation, % at 8.33 µM; 0.02% of 320,000 active; AID 540277; in the data active means potentiation above about 80%; inconclusive means between about 30% and that limit
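Fluo-8 calcium influx in TRPV1-expressing cells, kinetic read (ex 480/em 520 nm). Compound added and read 3 min for agonist activity, followed by capsaicin at EC20 final and 2 min further read for enhancement.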
KCNH2 WT inh = KCNH2 (human, wildtype) channel inhibition; Q12809; U2OS, BacMam KCNH2, thallium flux FluxOr; hits give low values; activity change, % at 1.84 µM; 0.37% of 340,000 active; AID 720551;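 active means maximum activity change below -70%; inconclusive means maximum activity change between -70% and -50%; inactive means maximum activity change above -50%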
Target sequence (Q12809 whole entry, looked up): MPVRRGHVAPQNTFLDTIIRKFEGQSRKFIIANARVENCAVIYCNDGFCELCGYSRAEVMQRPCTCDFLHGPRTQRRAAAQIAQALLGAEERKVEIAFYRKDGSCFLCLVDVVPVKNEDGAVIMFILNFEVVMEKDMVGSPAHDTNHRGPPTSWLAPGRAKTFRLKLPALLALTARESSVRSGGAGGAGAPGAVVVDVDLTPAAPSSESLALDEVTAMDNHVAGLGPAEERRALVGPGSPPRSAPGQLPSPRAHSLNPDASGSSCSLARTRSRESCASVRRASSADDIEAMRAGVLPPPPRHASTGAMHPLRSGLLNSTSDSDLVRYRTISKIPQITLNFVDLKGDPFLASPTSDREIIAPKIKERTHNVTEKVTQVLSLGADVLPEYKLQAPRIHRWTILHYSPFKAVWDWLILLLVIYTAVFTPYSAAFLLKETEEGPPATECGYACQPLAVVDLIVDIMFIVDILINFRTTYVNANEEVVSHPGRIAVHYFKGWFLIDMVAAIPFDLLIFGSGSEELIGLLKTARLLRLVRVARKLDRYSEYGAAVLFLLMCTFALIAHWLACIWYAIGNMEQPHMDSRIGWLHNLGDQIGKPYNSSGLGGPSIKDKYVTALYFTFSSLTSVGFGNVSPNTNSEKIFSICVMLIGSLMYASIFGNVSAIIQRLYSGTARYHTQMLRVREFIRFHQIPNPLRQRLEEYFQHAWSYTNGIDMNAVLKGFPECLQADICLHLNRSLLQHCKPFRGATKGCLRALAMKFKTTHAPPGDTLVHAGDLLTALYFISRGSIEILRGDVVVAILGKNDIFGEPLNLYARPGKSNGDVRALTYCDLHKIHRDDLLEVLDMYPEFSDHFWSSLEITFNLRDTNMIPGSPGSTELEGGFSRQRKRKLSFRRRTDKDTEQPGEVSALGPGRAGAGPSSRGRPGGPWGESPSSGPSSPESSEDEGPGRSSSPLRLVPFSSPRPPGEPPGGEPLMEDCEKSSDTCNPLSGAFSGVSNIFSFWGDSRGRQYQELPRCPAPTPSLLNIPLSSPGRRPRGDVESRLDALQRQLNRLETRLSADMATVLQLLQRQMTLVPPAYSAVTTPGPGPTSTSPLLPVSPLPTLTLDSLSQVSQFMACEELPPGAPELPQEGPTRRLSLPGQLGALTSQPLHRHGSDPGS
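U2OS cells were transduced with wild-type KCNH2 virus (2.03 x 10^8 / mL) for 4 h at room temperature, then cultured overnight at 37 C. Thallium flux was read with FluxOr dye. Rate constants were normalized to DMSO controls.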
TRPV1 agonist = agonists of human vanilloid receptor 1 (TRPV1). activation, % at 8.33 µM. Q8NER1. 0.19% of 320,000 active. TRPV1-expressing cells, Fluo-8 calcium influx, agonist mode. AID 540275; in the data active means activation above about 80%; inconclusive means between about 30% and that limit
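TRPV1-expressing cells were cultured overnight at 35.5C and loaded with Fluo-8 calcium dye for 40 to 90 min at room temperature. After a 10 s baseline, compound was added and calcium influx was read kinetically for 3 min (ex 480/em 520 nm).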
KCNH2 3.1 block = KCNH2 3.1 (human) potassium channel inhibition; 0.95% of 340,000 active; AID 720553; activity change, % (tested at about 1.8 µM); U2OS KCNH2 3.1, thallium flux FluxOr; hits give low values;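 active means maximum activity change below -70%; inconclusive means maximum activity change from -70% to -50%; inactive means maximum activity change above -50%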;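 further: thallium influx rate constant from kinetic fluorescence after stimulation buffer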
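Thallium flux read-out: FluxOr dye with Red40 quencher in HBSS/HEPES, 45 min at RT. Rate constants from kinetic reads were normalized to positive and negative DMSO controls. Cells: U2OS virally expressing the 3.1 isoform.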
Large screens that a line does not name were inactive. In the library only some 1.3% were active in any assay of this set; here they are far more common.

COC(=O)c1oc2ccccc2c1N	none
O=C(Nc1ccc(F)cc1)Nc1ccc(N2CCCC2)c(S(=O)(=O)Nc2ccccc2Cl)c1	TRPV1 agonist inconclusive, KCNH2 3.1 block -114
Cc1ccc(/C=N/NC(=O)c2ccc(-n3cnnn3)cc2)cc1	TRPV1 agonist 80
CC(C)c1ccc(NC2CCCN(C(=O)c3ccco3)C2)cc1 (stereo unspecified)	TRPV1 agonist 97
CCOc1ccc(C(=O)NC(=S)N2CCN(c3ccc(C(F)(F)F)cc3[N+](=O)[O-])CC2)cc1	KCNH2 WT inh inconclusive, KCNH2 3.1 block -70
FC(F)(F)c1ccc(-c2csc(-c3ccno3)n2)cc1	none (no result: TRPV1 potentiator, TRPV1 agonist)
O=C1C(Cc2ccccc2)Nc2ncnc(N3CCN(c4ccccc4)CC3)c2N1Cc1ccc(Br)cc1 (stereo unspecified)	none (no result: TRPV1 potentiator, TRPV1 agonist)
O=C(N1CCOCC1)N(Cc1cccs1)C1CCCC1	KCNH2 3.1 block -80
Cc1ccc(NC(=O)c2cnc3ccccc3n2)cc1C	TRPV1 agonist 84
COc1cc(C(=O)OCc2csc(CC(=O)Nc3ccccc3C)n2)ccc1OCC(C)C	none
CCc1ccc(NC(=O)N(Cc2c[nH]c3ccccc23)C2CCCCCC2)cc1	TRPV1 agonist inconclusive (no result: KCNH2 WT inh, KCNH2 3.1 block)
CCOC(=O)C1(CCc2ccccc2)CCN(Cc2cc(OC)c(OC)cc2OC)CC1	KCNH2 3.1 block -99
Cc1oc(-c2ccc(Cl)cc2)nc1CS(=O)CC(=O)NCc1ccccn1 (stereo unspecified)	none
CC1CCCCC12NC(=O)N(CC(=O)N1CCN(Cc3ccc(C#N)cc3)CC1)C2=O (stereo unspecified)	none
CCN(CC)c1nc(C=Cc2ccc(N(C)C)cc2)c2nccnc2n1	KCNH2 WT inh -107, KCNH2 3.1 block -99 (no result: TRPV1 potentiator, TRPV1 agonist)
Cc1ccc(Nc2nc(N)nc(CN3CCc4ccccc4C3)n2)cc1	KCNH2 3.1 block -79
COc1ccc(NC(=O)N(C)C[C@H]2Oc3ccc(NC(=O)CCN4CCOCC4)cc3C(=O)N([C@@H](C)CO)C[C@H]2C)cc1	none (no result: TRPV1 potentiator, TRPV1 agonist)
Cc1nc2sccn2c(=O)c1CCN1CCC(=C(c2ccc(F)cc2)c2ccc(F)cc2)CC1	KCNH2 WT inh -149, KCNH2 3.1 block -114
O=C(CCN1C(=O)c2ccccc2C1=O)NC(=S)Nc1cccc(Cl)c1	KCNH2 3.1 block -72
CC(C)CN(C(=O)c1cccc(S(=O)(=O)N2CCN(Cc3ccccc3)CC2)c1)C1CCS(=O)(=O)C1 (stereo unspecified)	none
O=C(CSc1n[nH]c(-c2ccccn2)n1)Nc1cccc(Cl)c1	KCNH2 3.1 block -70
O=C(Nc1ccc(Cl)cn1)C1C(c2ccccc2)C1(Cl)Cl (stereo unspecified)	TRPV1 agonist inconclusive
O=C(CSc1nnnn1-c1cccc(F)c1)NC1CCCCC1	none
COc1ccc(F)cc1CN1CCN(CC(=O)Nc2ccccc2C(=O)NC2CC2)CC1	KCNH2 WT inh -107, KCNH2 3.1 block -106
CCOC(=O)N1CCN(C(=O)CSc2nc3nc(C)cc(C)n3n2)CC1	none (no result: TRPV1 potentiator, TRPV1 agonist)
CCN(CC1CCCN(CCc2cccc(F)c2)C1)C(=O)c1cc2ccccc2o1 (stereo unspecified)	KCNH2 3.1 block -75.4
CC(=O)c1cccc(N(C(=O)c2ccco2)C(C(=O)NC2CCCC2)c2ccc(N3CCOCC3)cc2)c1 (stereo unspecified)	none
COc1ccccc1C1/C(=C(/O)c2ccc(C)cc2)C(=O)C(=O)N1CC(C)O (stereo unspecified)	none
COc1c(OC(C)=O)ccc(/C=C/c2ccc3ccccc3n2)c1[N+](=O)[O-]	KCNH2 3.1 block -77
COc1ccc(CC(=O)NCCCc2ccccc2)cc1OC	TRPV1 agonist 105
NC(=O)CC(NC(=O)Cc1ccc(Br)cc1)c1ccc(NC2CCC2)c([N+](=O)[O-])c1 (stereo unspecified)	none
C=CCc1c(C)nc(SCc2ccccc2)[nH]c1=O	none
CCOC(=O)C1(CCc2ccccc2)CCN(C(=O)c2occc2C)CC1	TRPV1 agonist inconclusive
Clc1ccc(-c2ccc(/C=N/Nc3cc(N4CCOCC4)nc(N4CCOCC4)n3)o2)cc1	KCNH2 WT inh inconclusive, KCNH2 3.1 block -95
CCOc1ccc(CSC2=NCCN2)cc1[N+](=O)[O-]	KCNH2 3.1 block -91
CCCNC(=O)c1ccc(N2CCC3(CC2)CC(c2ccccc2)=NO3)c(N)c1	none
CCOc1nc(-c2ccccc2)ncc1Oc1ccccc1	none (no result: TRPV1 potentiator, TRPV1 agonist)
CC1CCCN(CC(=O)Nc2ccc(S(=O)(=O)N3C(C)CCCC3C)cc2)C1 (stereo unspecified)	none (no result: TRPV1 potentiator, TRPV1 agonist)
Cc1ccc(C(=O)N2CCN(c3ccc(NC(=O)c4ccc(Br)o4)cc3)CC2)cc1	KCNH2 3.1 block -83
COc1ccccc1Nc1nc(N)nc(CN2CCN(Cc3ccccc3)CC2)n1	KCNH2 3.1 block -77
CC(=O)N[C@@H](C)c1nc2ccccc2n1CCCN1CCN(c2nc(-c3ccc(C)cc3)cs2)CC1	TRPV1 agonist inconclusive
CC(=O)c1ccc(Oc2cc(C)nc(N3CCOCC3)n2)cc1	KCNH2 3.1 block -136
COc1ccccc1Nc1nc(N)nc(CN2CCN(Cc3ccc4c(c3)OCO4)CC2)n1	KCNH2 3.1 block -110
